According to the supplement of paper PMC3334620:
Over roughly 33,000 sequences, “E-score (-0.5 to 0.5)” has its median near -0.015; the highest 2% begin near 0.3. This is one part of a sample in which the highest values are shown more often than they occur.

What follows are sequences tested against T1, Abf1 (UniProt P14164) (assay: PBM E-score (8-mer binding enrichment) (E-score (-0.5 to 0.5)); higher = stronger / more preferred TF binding). Settings: protein concentration: 200 nM; construct: GST-full length.
T1 sequence: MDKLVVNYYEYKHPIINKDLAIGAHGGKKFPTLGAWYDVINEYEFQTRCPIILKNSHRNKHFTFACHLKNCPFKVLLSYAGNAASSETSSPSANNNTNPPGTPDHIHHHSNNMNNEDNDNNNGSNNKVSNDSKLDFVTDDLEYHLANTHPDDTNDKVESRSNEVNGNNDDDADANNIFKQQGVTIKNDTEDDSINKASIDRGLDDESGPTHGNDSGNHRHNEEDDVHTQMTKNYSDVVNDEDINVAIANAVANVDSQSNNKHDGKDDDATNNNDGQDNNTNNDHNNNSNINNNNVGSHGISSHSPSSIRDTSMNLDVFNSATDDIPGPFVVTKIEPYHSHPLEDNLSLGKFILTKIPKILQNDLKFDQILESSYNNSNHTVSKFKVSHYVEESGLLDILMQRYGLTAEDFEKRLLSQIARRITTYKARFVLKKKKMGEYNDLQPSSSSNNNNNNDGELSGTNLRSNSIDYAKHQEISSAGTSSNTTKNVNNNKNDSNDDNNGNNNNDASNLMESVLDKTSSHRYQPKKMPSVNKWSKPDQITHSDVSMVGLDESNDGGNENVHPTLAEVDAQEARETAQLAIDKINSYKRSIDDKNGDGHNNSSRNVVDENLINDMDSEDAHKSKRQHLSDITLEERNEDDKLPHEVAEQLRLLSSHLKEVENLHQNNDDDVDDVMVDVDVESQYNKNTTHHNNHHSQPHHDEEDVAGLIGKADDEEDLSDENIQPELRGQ
Outline: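 Detection of bound protein used fluorescent anti-GST, with scans normalised by masliner. The proteins were GST-tagged yeast transcription factors applied at about 100-200 nM to universal all-10-mer Agilent arrays made double-stranded by primer extension. Each ungapped eight-base word, pooled with its reverse complement, was scored with an E-score from the Universal PBM Analysis Suite.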

| Sequence | PBM E-score |
| --- | --- |
| AATACGAT | 0.276 |
| ACAACGCA | -0.00182 |
| TAACGATA | 0.36 |
| ACGTAAAA | 0.317 |
| CATGCCGG | -0.00463 |
| CCGAGGTC | -0.0891 |
| CTGGTTGC | -0.0319 |
| CACAGTTA | 0.164 |
| ACGTCTAG | 0.167 |
| AATCACTA | 0.359 |
| ATCGTCAT | 0.349 |
| ACGTACAA | 0.218 |
| AGTACATA | 0.0814 |
| AACTGAGA | 0.0232 |
| GGATATTA | 0.088 |
| CATACGAC | 0.333 |
| ATCATTTA | 0.305 |
| TATGATAA | 0.258 |
| ACGACAAT | 0.329 |
| CATGATAA | 0.356 |
| ACATGTCA | 0.221 |
| AGCACTGG | -0.168 |
| ACCCGTAC | 0.299 |
| GGCACGAA | 0.103 |
| GCTATCAC | 0.211 |

| Sequence | PBM E-score |
| --- | --- |
| ATTCGGTC | 0.0175 |
| AAAACGCA | 0.00195 |
| CCCATTTC | -0.182 |
| ACGACCTG | 0.0542 |
| GCGCGCGC | 0.197 |
| CTTACGTA | 0.212 |
| GACCAAAA | 0.183 |
| TGATGAAA | 0.0461 |
| ACGACGAT | 0.315 |
| CGCCGTAA | 0.0647 |
| CCCTCTAA | -0.23 |
| TTTGCAAA | 0.0778 |
| TATTATCA | 0.34 |
| ATTCGTAG | 0.191 |
| ACAGCTAA | -0.159 |
| AGATGCTC | 0.0161 |
| GTCACTCA | 0.238 |
| CGGGCGCC | -0.053 |
| CATTTATC | 0.222 |
| AATTCGTC | 0.315 |
| AATGATAC | 0.288 |
| ATGACTGA | -0.0877 |
| AGTACTGA | -0.0709 |
| CGGTGAAA | 0.186 |
| AGCAGTAC | -0.0878 |

| Sequence | PBM E-score |
| --- | --- |
| CATCACAC | 0.141 |
| CTCCCCAC | -0.0818 |
| TCATGAAA | 0.00026 |
| CCTCGAGA | -0.0603 |
| TATTACGA | 0.311 |
| CCGTGCAG | 0.192 |
| CATCAGAC | -0.02 |
| CACAAAAA | 0.0732 |
| CATATAAC | 0.155 |
| CAGTACAA | 0.0284 |
| TCCTACGA | 0.347 |
| ATGGCTAA | -0.0715 |
| AACGAAAA | 0.103 |
| CAATGATG | 0.106 |
| AGATGACT | -0.0855 |
| ATGATCAG | 0.269 |
| ATGATGAG | 0.141 |
| GAGTGAAC | -0.115 |
| CAAGGAAA | -0.198 |
| AGGGGACA | -0.0441 |
| GCGAAGAA | 0.148 |
| AATTCGTG | 0.224 |
| CAGTGAAA | 0.0736 |
| GAATATCA | 0.334 |
| TACACGGA | 0.329 |

| Sequence | PBM E-score |
| --- | --- |
| AATCATCT | 0.184 |
| GACCCTAA | 0.012 |
| AATTCGGA | 0.029 |
| CACGGGTC | -0.0483 |
| ACTGGTAT | 0.0243 |
| ACTTACGA | 0.325 |
| GCGATACA | 0.139 |
| CGGTGACC | 0.0798 |
| ATACGGGG | 0.172 |
| ACATGATA | 0.315 |
| AATGATCG | 0.232 |
| TACACGAA | 0.337 |
| GTACGGTA | 0.197 |
| CGCTCTAA | 0.108 |
| CATCGTCA | 0.297 |
| CTATGTCC | -0.022 |
| CGTGCACA | 0.196 |
| CCGCAGTC | -0.165 |
| AGGTCCAC | -0.0594 |
| CGTAAATC | 0.131 |
| AGGTTAAG | -0.128 |
| TATACATA | 0.0494 |
| GATCACGC | 0.366 |
| ATCATCAT | 0.376 |
| GCAGTGAC | 0.15 |

| Sequence | PBM E-score |
| --- | --- |
| GAGGGGGC | -0.346 |
| GTACGGCA | 0.222 |
| CTCACTCC | -0.0715 |
| CTCCGGCC | -0.212 |
| ACTGATGA | 0.19 |
| CCCGCTCG | -0.0943 |
| GATCCTGC | 0.0793 |
| GGTCGACA | -0.106 |
| TATGATGA | 0.313 |
| ATCACGCG | 0.373 |
| GATCCTCA | 0.019 |
| AGACCATC | -0.195 |
| CCATCGCA | -0.0576 |
| ACAGGTCA | -0.0348 |
| CACTAGCC | 0.144 |
| ACTGGTAC | -0.0194 |
| AATAACGG | 0.126 |
| ATAGTGAA | 0.0719 |
| CACGGTGC | 0.0971 |
| GACACGAA | 0.172 |
| AAGATCAC | 0.325 |
| CGAGGATC | 0.101 |
| CGACATTA | 0.317 |
| CTCTCTGA | -0.149 |
| ATGATATG | 0.367 |

| Sequence | PBM E-score |
| --- | --- |
| AATATCGA | 0.0788 |
| ACTGTCAT | 0.0825 |
| CACGCCGG | -0.0297 |
| ACGATCAT | 0.222 |
| CGAGTGAA | -0.14 |
| GAAGCTGA | -0.0959 |
| AATAGTGC | 0.0751 |
| CGTACCAG | 0.0671 |
| CAACCGAG | -0.0944 |
| CGACGAAA | 0.363 |
| ATACGACC | 0.239 |
| GAGCCCCC | -0.283 |
| ACTGATCT | 0.0694 |
| CCACCTAC | -0.011 |
| CACCGTAC | 0.385 |
| AGATCACT | 0.437 |
| AACGACGG | 0.249 |
| GTACATAA | 0.324 |
| AGTGACTA | 0.324 |
| AACAAATT | 0.201 |
| AGCTCGTA | 0.149 |
| ATGATAAA | 0.406 |
| ATACGAAA | 0.349 |
| CACGGCGA | 0.305 |
| AATTGAAA | 0.116 |

| Sequence | PBM E-score |
| --- | --- |
| GGGTGAGA | -0.136 |
| GTCACGAA | 0.402 |
| CTGGCACA | 0.00341 |
| GGAGATAA | 0.0908 |
| AGAGTGTG | -0.158 |
| TCGTAGAA | 0.393 |
| AGATGCAT | -0.058 |
| GGAGATGA | 0.16 |
| AGGACCCC | -0.0335 |
| AGTGATTA | 0.351 |
| GTGGTGTA | -0.0517 |
| CAAGATGC | 0.148 |
| CATGCTAA | 0.0181 |
| CGTCATCC | 0.167 |
| GAGTGACA | 0.432 |
| TGCAACCA | -0.0685 |
| ACTCCTGC | -0.173 |
| CGGCATAG | 0.0597 |
| GGTCGCCA | -0.074 |
| CTGACTAA | 0.0088 |
| GCAGACCC | -0.286 |
| ACAAAGTC | 0.0656 |
| AACATCAG | 0.0871 |
| CACGGCGC | 0.139 |
| CCTTATCA | 0.236 |
